Data taken from ChEMBL document CHEMBL3988442, “University of Dundee, Small-Polar-MMV Screening Library” (2021).
For some of these results: Results with a measured potency or affinity are listed apart.

Experiments:
Design in all cases: scale not given: direction of the effect not stated beside the values
[1] = target: Protein translocase subunit SecA (Escherichia coli (strain K12)) (UniProt P10408); assay: Assay to Identify E. coli SecA ATPase Inhibitors; assay type: functional; details: 30 µM
[2] = target: T1, Ubiquitin-activating enzyme e1, putative (Leishmania donovani (strain BPK282A1)) (UniProt E9BSI1); assay: Leishmania donovani Ubiquitin Activating Enzyme (LdE1); assay type: functional; details: 30 µM
T1 sequence (whole entry): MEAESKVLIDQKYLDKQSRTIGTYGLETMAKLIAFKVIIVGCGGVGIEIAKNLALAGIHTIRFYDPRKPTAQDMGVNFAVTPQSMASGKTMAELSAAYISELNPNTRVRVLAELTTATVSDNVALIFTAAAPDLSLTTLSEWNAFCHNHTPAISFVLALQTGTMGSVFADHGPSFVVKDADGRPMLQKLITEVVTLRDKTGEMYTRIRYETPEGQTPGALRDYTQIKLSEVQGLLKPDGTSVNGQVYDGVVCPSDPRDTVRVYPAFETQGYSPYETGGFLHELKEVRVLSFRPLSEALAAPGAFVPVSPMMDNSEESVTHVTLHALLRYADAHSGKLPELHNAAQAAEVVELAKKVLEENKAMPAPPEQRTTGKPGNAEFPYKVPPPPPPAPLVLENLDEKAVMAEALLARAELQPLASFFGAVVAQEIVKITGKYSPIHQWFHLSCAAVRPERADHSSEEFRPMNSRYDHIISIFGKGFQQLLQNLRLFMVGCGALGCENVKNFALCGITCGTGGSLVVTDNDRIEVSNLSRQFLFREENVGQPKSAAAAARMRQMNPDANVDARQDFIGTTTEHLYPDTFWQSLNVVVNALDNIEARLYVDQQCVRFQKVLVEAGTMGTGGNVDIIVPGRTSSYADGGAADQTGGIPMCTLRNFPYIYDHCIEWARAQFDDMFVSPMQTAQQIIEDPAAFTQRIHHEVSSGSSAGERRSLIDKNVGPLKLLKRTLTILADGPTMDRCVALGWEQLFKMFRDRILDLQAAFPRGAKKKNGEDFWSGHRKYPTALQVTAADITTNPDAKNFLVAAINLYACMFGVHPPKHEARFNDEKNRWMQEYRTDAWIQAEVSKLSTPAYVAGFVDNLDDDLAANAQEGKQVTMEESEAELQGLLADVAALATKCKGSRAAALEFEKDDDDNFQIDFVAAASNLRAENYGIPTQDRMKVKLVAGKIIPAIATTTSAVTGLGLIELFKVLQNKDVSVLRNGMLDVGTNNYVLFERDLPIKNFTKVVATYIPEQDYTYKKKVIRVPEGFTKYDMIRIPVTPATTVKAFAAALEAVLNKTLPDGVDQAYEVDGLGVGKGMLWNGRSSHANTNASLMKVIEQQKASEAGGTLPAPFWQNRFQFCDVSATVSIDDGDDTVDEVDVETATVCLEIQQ

[3] = target: AMP-activated protein kinase, AMPK (Homo sapiens) (UniProt P54646+O43741+P54619+Q9UGJ0+Q9Y478+Q13131+Q9UGI9); assay: AMP-dependent Kinase enzyme assay. An in vitro enzyme assay that detects ADP turnover that is directly proportional to AMPK activity. This uses naive AMPK that is activated during the assay with MK-8722; assay type: functional; details: 30 µM
[4] = target: Sialic acid-binding Ig-like lectin 9 (Homo sapiens) (UniProt Q9Y336); assay: Hs-Siglec9 ALPHAscreen SOP 20170721; details: 10 µM
[5] = system: Trypanosoma cruzi; assay: Trypanosoma cruzi phosphomannomutase and mannose-1-phosphate guanylyltransferase assay; assay type: functional; details: 10 µM
[6] = target: T2, Arginase-2, mitochondrial (Homo sapiens) (UniProt P78540); assay: in vitro enzyme assay to detect the production of urea directly proportional to the activity of Arginase II; assay type: functional; details: 33.3 µM; further: in the data most compounds retested in dose-response had high values
T2 sequence (whole entry): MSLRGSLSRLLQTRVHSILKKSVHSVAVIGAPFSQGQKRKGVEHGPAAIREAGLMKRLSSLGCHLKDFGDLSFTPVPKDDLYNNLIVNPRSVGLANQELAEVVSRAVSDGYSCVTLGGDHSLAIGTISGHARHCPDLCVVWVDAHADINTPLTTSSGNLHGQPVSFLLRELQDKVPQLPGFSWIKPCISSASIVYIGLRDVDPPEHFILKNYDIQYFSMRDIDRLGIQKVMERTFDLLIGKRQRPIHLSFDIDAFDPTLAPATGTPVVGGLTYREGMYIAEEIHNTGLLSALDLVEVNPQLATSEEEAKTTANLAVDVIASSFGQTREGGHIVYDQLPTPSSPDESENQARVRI

[7] = target: T3, Proteasome subunit beta (Trypanosoma cruzi) (UniProt O96673); assay: Trypanosoma cruzi proteasome chymotrypsin-like activity (TcProtChymo) assay.; further: in the data most compounds retested in dose-response had high values; assay type: functional; details: 9.37 µM
T3 sequence (whole entry): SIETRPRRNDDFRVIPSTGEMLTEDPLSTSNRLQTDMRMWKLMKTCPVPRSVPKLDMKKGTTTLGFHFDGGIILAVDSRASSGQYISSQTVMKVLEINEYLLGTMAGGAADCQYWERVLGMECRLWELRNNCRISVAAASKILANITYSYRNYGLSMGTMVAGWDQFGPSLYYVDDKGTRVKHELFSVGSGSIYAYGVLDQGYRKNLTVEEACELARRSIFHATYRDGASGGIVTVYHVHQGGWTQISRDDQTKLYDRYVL

[8] = organism: Homo sapiens; assay: To identify inhibition of the IFN signalling (Jak-Stat) pathway via expression of an eGFP reporter gene under the control of an IFN-stimulated response element (ISRE) containing MxA promoter.; assay type: functional; details: 30 µM
[9] = target: T4, Tyrosyl-tRNA synthetase, putative (Trypanosoma cruzi (strain CL Brener)) (UniProt Q4DSP6); assay: Trypanosoma cruzi tyrosyl tRNA synthetase (TcYRS) _High Tyrosine SOP; assay type: functional; details: 30 µM; further: in the data most compounds retested in dose-response had high values
T4 sequence (whole entry): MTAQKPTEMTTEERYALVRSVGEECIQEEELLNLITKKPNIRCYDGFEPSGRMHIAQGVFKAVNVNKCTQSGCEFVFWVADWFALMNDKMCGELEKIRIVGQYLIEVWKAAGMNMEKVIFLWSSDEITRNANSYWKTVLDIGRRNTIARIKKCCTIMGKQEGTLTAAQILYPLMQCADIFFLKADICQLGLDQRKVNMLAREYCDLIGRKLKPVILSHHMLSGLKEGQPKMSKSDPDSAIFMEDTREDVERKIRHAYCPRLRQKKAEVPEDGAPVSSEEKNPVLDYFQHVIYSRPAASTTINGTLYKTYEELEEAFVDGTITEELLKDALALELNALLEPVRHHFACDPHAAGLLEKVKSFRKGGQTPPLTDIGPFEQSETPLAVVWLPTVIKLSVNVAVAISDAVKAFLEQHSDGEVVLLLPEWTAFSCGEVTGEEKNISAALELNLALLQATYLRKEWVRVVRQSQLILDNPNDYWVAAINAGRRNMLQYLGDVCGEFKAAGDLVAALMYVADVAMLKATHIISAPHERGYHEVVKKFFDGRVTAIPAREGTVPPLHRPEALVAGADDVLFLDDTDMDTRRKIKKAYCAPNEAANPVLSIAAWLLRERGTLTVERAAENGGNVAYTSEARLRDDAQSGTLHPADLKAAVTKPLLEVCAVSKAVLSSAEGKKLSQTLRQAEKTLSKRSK

[10] = target: T4, Tyrosyl-tRNA synthetase, putative (Trypanosoma cruzi (strain CL Brener)); assay: Trypanosoma cruzi tyrosyl tRNA synthetase (TcYRS) SOP; assay type: functional; details: 30 µM
[11] = target: Chromo domain-containing protein 1 (Saccharomyces cerevisiae (strain ATCC 204508 / S288c) (Baker's yeast)) (UniProt P32657); assay: ScCHD-1 Enzyme Inhibition Assay; assay type: functional; details: 30 µM; further: in the data most compounds retested in dose-response had high values
Sequence of Chromo domain-containing protein 1 (Saccharomyces cerevisiae (strain ATCC 204508 / S288c) (Baker's yeast)) (P32657 whole entry, the tested form may be a part): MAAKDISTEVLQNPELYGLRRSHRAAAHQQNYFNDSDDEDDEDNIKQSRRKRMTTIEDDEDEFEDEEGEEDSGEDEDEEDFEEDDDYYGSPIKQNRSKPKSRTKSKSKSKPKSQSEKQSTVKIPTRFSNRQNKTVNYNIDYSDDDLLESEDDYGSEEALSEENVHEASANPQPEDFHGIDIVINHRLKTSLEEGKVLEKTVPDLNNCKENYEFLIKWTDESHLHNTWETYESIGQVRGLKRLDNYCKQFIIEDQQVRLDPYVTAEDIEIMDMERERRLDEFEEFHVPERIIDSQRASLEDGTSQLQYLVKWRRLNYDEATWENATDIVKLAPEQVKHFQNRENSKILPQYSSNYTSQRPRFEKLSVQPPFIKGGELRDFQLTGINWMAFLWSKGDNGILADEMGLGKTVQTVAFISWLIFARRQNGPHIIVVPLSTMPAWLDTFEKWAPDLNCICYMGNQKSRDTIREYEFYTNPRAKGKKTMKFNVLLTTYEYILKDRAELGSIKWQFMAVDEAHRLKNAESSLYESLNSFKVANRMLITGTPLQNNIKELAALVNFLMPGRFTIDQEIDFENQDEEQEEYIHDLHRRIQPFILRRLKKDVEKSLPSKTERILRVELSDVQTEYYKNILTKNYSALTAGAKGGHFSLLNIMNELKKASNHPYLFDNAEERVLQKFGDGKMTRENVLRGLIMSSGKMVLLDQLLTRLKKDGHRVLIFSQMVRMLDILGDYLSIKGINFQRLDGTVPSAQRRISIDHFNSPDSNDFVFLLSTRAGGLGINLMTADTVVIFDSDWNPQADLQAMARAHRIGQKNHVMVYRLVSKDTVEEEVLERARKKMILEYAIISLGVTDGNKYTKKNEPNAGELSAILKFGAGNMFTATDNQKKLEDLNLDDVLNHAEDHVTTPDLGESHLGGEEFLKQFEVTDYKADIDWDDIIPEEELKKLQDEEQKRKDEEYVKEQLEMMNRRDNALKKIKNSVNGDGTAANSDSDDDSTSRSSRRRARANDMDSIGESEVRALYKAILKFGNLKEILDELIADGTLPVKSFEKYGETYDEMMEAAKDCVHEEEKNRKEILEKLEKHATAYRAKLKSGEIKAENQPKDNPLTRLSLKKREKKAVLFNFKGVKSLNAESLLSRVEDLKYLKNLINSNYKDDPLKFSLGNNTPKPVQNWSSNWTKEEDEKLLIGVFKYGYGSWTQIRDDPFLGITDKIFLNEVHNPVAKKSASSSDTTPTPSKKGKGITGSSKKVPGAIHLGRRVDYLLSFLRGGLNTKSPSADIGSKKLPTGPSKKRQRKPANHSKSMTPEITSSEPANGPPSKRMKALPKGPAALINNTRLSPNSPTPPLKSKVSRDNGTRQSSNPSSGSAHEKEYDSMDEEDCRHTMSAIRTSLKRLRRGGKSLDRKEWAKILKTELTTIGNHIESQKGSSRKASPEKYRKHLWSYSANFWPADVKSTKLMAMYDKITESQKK

Sequence of Sialic acid-binding Ig-like lectin 9 (Homo sapiens) (Q9Y336 whole entry): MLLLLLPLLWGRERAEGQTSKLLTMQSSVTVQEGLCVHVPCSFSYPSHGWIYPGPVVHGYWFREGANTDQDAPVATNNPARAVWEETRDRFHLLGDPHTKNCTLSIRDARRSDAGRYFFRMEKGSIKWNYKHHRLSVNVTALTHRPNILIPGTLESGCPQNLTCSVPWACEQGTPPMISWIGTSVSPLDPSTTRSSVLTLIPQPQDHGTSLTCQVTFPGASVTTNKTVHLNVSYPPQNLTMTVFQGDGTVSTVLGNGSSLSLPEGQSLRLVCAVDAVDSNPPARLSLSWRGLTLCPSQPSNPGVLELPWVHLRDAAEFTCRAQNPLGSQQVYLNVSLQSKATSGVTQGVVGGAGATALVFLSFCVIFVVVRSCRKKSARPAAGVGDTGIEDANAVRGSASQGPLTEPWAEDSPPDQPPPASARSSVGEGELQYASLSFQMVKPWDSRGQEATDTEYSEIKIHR
Sequence of Protein translocase subunit SecA (Escherichia coli (strain K12)) (P10408 whole entry): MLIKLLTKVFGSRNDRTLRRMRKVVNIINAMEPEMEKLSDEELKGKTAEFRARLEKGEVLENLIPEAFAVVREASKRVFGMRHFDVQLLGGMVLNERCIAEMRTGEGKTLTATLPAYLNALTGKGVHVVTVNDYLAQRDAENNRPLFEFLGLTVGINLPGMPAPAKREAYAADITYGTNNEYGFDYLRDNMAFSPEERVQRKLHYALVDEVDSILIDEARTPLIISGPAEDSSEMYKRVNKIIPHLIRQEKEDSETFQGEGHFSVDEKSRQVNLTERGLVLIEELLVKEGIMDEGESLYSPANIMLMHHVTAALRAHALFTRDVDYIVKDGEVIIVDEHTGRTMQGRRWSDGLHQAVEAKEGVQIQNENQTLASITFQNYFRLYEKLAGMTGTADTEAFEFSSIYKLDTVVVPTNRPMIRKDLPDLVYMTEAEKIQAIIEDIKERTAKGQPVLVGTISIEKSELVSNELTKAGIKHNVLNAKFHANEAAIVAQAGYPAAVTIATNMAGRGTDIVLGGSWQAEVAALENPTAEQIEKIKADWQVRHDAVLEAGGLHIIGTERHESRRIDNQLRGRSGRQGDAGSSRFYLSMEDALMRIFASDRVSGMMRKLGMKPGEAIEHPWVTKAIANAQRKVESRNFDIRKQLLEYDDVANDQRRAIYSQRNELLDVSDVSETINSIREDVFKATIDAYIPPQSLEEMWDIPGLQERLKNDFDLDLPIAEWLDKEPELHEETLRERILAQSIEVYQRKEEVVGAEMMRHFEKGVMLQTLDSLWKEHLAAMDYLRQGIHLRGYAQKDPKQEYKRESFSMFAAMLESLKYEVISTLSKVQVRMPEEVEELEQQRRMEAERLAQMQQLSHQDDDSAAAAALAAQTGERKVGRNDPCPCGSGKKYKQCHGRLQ

SMILES | Percent Effect [1] [%] | Percent Effect [2] [%] | Percent Effect [3] [%] | Percent Effect [4] [%] | Percent Effect [5] [%] | Percent Effect [6] [%] | Percent Effect [7] [%] | Percent Effect [8] [%] | Percent Effect [9] [%] | Percent Effect [10] [%] | Percent Effect [11] [%]
CC(C)c1nnc2n1CC(CNCc1ccncc1)CC2 (stereo unspecified) | -1.84 | 4.17 | -5.62 | -8.26 | -3.21 | 2.21 | 17 | -9.1 | 3.16 | -2.56 | -2.53
O=C([C@H]1CN(CCc2ccccc2)C[C@H]2OCC[C@@H]12)N1CCCO1 | -5.74 | 18.7 | -7.7 | -0.861 | 6.37 | -46.1 | 11.6 | 4.24 | 2.08 | 15 | -7.28
CCOCCCC(=O)NCCC(=O)N1CCN(c2ccccn2)CC1 | -3.47 | 7.89 | 4.17 | 5.65 | -3.99 | -4.73 | 13.3 | 2.43 | 5.32 | 13 | -4.16
CCC(=O)N1CC[C@@H](c2ccc3ccccc3c2)[C@H](O)C1 | -3.58 | 8 | -2.44 | 14.3 | 5.94 | 24 | 16.2 | 11.8 | 4.92 | 11.1 | -8.24
CC(=O)N(Cc1noc(C)n1)C1CCN(Cc2ccon2)C1 (stereo unspecified) | -2.71 | 21.5 | -1.98 | -4.08 | 1.13 | -3.66 | 22.3 | 10.2 | 3.12 | 15.2 | 52.1
O=C(NC[C@H]1OC[C@@H]2CCN(C(=O)c3ccco3)C[C@@H]21)C1CC1 | -4.23 | 2.7 | 1.41 | -2.71 | -3.81 | 5.21 | 10.6 | -3.1 | 2.15 | 11.1 | -4.6
COCCNC(=O)c1sc(Nc2ccc(Cl)cn2)nc1C | -1.6 | 20 | -8.36 | 6.95 | 0.589 | -3.7 | 17.2 | 5.99 | 6.35 | 10.3 | -10.7
CC(C)N(CC(N)=O)Cc1csc(COc2ccc(F)cc2)n1 | -3.17 | 25.3 | -6.77 | 1.71 | 7.65 | -4.18 | 8.76 | 63.8 | 5.42 | 24.1 | -4.66
Cc1cn2c(n1)CCC(NC(=O)CCn1ccnn1)C2 (stereo unspecified) | -3.55 | 5.26 | -3.01 | -3.07 | -3.08 | 3.24 | 5.33 | -2.68 | 2.46 | 6.17 | 3
Cc1nc(C)n(CC2CCCCN2CC(=O)N(C)Cc2ccco2)n1 (stereo unspecified) | -1.21 | 0 | 13.5 | 5.38 | 2.45 | 0.21 | 11.9 | 5.11 | 0 | -2.35 | -7.89
Cc1cc2n(n1)CC(CNC1CCN(Cc3ccccc3C)CC1)CN2 (stereo unspecified) | -8.28 | 0 | -15.1 | 13.7 | 0.684 | -2.73 | 2.49 | 16.5 | 4.3 | 3.7 | -2.06
